# Measurements from PubChem BioAssay (NCI).
# About 83,000 compounds went through this panel and 20% of them were active in at least one assay; those are over-represented in the sample as a whole.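 Cell lines were cultured in 96-well plates, exposed to a single compound concentration, and assessed for percent growth 48 hours later.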 A number with no mark means an inactive call. Active and inactive are the calls of the source. How the source made its calls: active means growth percent below 10; inactive means the rest.
# Tested on: NCI-H226 lung
# Experiment: NCI-60 one-dose screen, 48 h (100 = growth as untreated, 0 = no growth, -100 = all killed)
# Conditions: 10 µM unless noted
row,Compound,growth
1,CC(=O)O[C@H]1C(=O)[C@@]2(C)C([C@H](OC(=O)c3ccccc3)[C@]3(O)C[C@H](OC(=O)[C@H](O)[C@@H](NC(=O)c4ccccc4)c4ccccc4)C(C)=C1C3(C)C)[C@]1(OC(C)=O)CO[C@@H]1C[C@@H]2O (some centres not stated),44.8%
2,CCCCCCCC/C=C/CCCCCCCC1=NC(C)(C)CN1CC(C)O (configuration not stated),89.6%
3,COc1cc(C2NC(c3ccc(Cl)cc3)C(C)C(=NC(=O)c3cnccn3)C2C)cc(OC)c1OC (configuration not stated),102%
4,C[C@@H]1CC[C@H]2[C@@H](C)C(O)O[C@@H]3O[C@]4(C)CC[C@@H]1[C@]32OO4 (some centres not stated),69.8%
5,C/C(=C\CCc1ccsc1)CC/C=C(\C)CCCN1CCN(CCO)CC1,67.7%
6,CN1COc2ccc3ccccc3c2C1,93.7%
7,COc1ccc(-c2cnnn2-c2cc(OC)c3c(c2)OCO3)cc1,88.4%
8,Nc1c2ccccc2nc2ccccc12 (tested in a mixture with another compound),11%
9,CCOC(=O)C1=C(C)N2C(=NC3=C(CCC/C3=C\c3ccc(Cl)cc3)C2c2ccc(Cl)cc2)S1 (configuration not stated),47.5%
10,C=C(C)[C@H]1CC/C(C)=C/CC[C@]2(C)O[C@H]2CC/C(C=O)=C\C1O (some centres not stated),106%
11,CCN(CC)CCCCNc1c2ccccc2[n+](C)c2c1[nH]c1ccccc12,-11.8% (active)
12,Cn1cc(-c2csc(-c3c[nH]c4ncccc34)n2)c2cc(F)cnc21,73.5%
13,Nc1ccccc1-c1ccc([N+](=O)[O-])cc1,87.6%
14,Cc1ccc(NC(=O)Nc2ccc(-c3cccnc3)cc2N2CCC(CO)CC2)cc1,54%
15,NNC(=O)C1CC2c3ccccc3C1c1ccccc12 (configuration not stated),101%
16,O=C(OC[C@H]1O[C@H](OC(=O)c2cc(O)c(O)c(OC(=O)c3cc(O)c(O)c(O)c3)c2)[C@H](OC(=O)c2cc(O)c(O)c(OC(=O)c3cc(O)c(O)c(O)c3)c2)[C@@H](OC(=O)c2cc(O)c(O)c(OC(=O)c3cc(O)c(O)c(O)c3)c2)[C@@H]1OC(=O)c1cc(O)c(O)c(OC(=O)c2cc(O)c(O)c(O)c2)c1)c1cc(O)c(O)c(OC(=O)c2cc(O)c(O)c(O)c2)c1,7.2% (active)
17,NS(=O)(=O)c1ccc(NC2=C(Cl)C(=O)c3ccccc3C2=O)cc1,61.9%
18,CCOC(=O)C1=C(COCCN)NC(C)=C(C(=O)OC)C1c1ccccc1Cl (configuration not stated),91.9%
19,Cc1cc2c(C#N)n3c(c2cc1C)C(=O)C(c1ccccc1)Oc1ccccc1-3 (configuration not stated),34.6%

row,Compound,growth
1,CN(C)c1nc(N)nc(Cn2c(-c3nonc3N)nc3ccccc32)n1,91.3%
2,COC(=O)[C@]1(C(C)C)N[C@H](c2cn(-c3ccccc3)nc2-c2ccccc2)[C@@H]2C(=O)N(c3ccc(Cl)cc3)C(=O)[C@@H]21,105%
3,CCOC(=O)/C(=C/c1ccccc1)C(=O)c1ccccc1,84.3%
4,Cn1cnc([N+](=O)[O-])c1S(=O)(=O)Oc1ccc(Cl)cc1,97.8%
5,O=C(/C=C/c1ccccc1Cl)c1ccc(O)cc1,95.2%
6,O=C(Cc1ccccn1)C(F)(F)C(F)(F)C(F)(F)F,102%
7,Cn1c(=O)c2nc(SCc3ccccc3)n(C)c2n(C)c1=O,102%
8,COc1ccc2c(c1)nc(N)c1c3ccccc3cn21,95.3%
9,O=C(/C(=C/c1cccc([N+](=O)[O-])c1)c1ccccc1)c1ccccc1,58.8%
10,CCCCCCCC/C=C\CCCCCCCCOc1ccccc1CC(=O)NCC[N+]1(C)CCCC1,92.6%
11,O=C(C(=O)N1CCCCC1)c1ccc(OC2OC(CO)C(O)C(O)C2O)cc1 (configuration not stated),102%
12,O=NC1CC=CCC1c1ccccc1 (configuration not stated),105%
13,CCC(C)(C)C(=O)O[C@H]1C[C@@H](C)C=C2C=C[C@H](C)[C@H](CC[C@@H]3C[C@@H](O)CC(=O)O3)[C@H]21,64%
14,COc1ccc2[nH]cc(/C=C3/C(=O)Nc4ccc(F)cc43)c2c1,91.5%
15,C[C@]12CC[C@@H]3c4ccc(O)cc4CC[C@H]3[C@@H]1CC[C@@H]2NS(=O)(=O)c1cccc(Br)c1,60.5%
16,NC(=O)NN=C(C1CC1)C1CC1,109%
17,CCC1=C(c2ccc(OC)cc2)C(C)(C)Oc2c1ccc(O)c2CN1CCCC1,29%
18,CN(C)c1ccc(/C=C\c2ccnc3ccccc23)cc1,39%
